The full list was thinned out, with hits kept by preference.
ASM inhibitor = human S-ASM enzyme inhibition. P17405. placental ASM, HMU-PC fluorogenic substrate, 60 min. 0.006% of 340,000 active. Potency, µM (doses to about 57.5 µM), without a hit: top-dose activity change, negative = inhibition, hits mostly inhibitors; note: potency is the fitted concentration of half-maximal effect
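Human placenta-derived ASM preincubated with compound 10 min at room temperature, then reacted with 9 uM (final) fluorogenic HMU-PC substrate for 60 min at 37 C. Stop solution raises pH to 10; fluorescence read at Ex 386/Em 447 nm.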
Mito fusion yeast = inhibitors of mitochondrial division or activators of mitochondrial fusion. Potency, µM (titrated, usually from 46.1 µM), for the others: top-dose growth rescue (activation), usual class: activators. S. cerevisiae fusion-defective mutant growth rescue, CellTiterGlo 48 h. AID 485298. 0.23% of 320,000 active; note: potency is the fitted concentration of half-maximal effect; % of control where 0% means no effect; nearly all actives have a fitted effect of over 45% in size
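S. cerevisiae fusion-defective temperature-sensitive mutants (e.g. fzo1-1, mgm1-5) grown 48 h at 37C in YPEG (ethanol/glycerol non-fermentable) medium with 23 nl compound per well; growth rescue read as CellTiterGlo luminescence.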
mIDH1 inhibitor = human IDH1 R132H inhibition; 0.093% of 390,000 active; O75874; Potency, µM (series often up to 76.6 µM), for inactives: at the highest dose activity change, negative = inhibition, usual class: inhibitors; AID 602179; IDH1-R132H enzyme, NADPH consumption, diaphorase/resazurin fluorescence; note: potency is the fitted concentration of half-maximal effect; % is set by controls: 0 for no effect and ±100 for the full control effect; nearly all actives have a fitted effect of over 65% in size
Target sequence (O75874 whole entry R132H, stated change not applied): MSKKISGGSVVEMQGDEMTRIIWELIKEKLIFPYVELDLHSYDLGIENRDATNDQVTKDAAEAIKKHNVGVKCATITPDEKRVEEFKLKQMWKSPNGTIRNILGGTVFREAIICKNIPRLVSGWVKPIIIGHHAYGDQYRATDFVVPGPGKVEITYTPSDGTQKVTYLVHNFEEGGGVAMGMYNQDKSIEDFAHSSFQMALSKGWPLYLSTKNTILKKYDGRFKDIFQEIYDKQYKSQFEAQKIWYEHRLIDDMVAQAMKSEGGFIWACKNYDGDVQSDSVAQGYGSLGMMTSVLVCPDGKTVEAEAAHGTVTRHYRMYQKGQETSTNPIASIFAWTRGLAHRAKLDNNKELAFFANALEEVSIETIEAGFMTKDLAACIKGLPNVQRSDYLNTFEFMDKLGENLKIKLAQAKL
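IDH1-R132H (0.5 ug/mL) preincubated 30 min with compound, then NADPH (0.016 mM) and alpha-KG (2 mM) added; 80 min at RT, pH 7.5. Remaining NADPH coupled via diaphorase/resazurin to fluorescence (540/590 nm); concentration-response curves normalized to no-enzyme control.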
RGS4 inhibitor = human RGS4 inhibition. P49798. Transcreener GDP fluorescence polarization, RGS4-accelerated GTP hydrolysis. Potency, µM (doses to about 114 µM), for inactives: at the top dose activity change, negative = inhibition, usual class: inhibitors. 0.039% of 390,000 active; note: potency is the fitted concentration of half-maximal effect; % is set by controls: 0 for no effect and ±100 for the full control effect; nearly all actives have a fitted effect of over 75% in size
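MLSMR compounds (23 nl, pin-transferred) preincubated 10 min at room temperature with a 500nM (2x) first reagent, then RGS4 at 900nM (2x) plus Transcreener GDP mix added; fluorescence polarization (620/688 nm) read before and after 90 min at 30 °C.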
ClpP mod = qHTS Assay for Activators of ClpP; purified B. subtilis ClpP, FRET peptide cleavage, 20 min; Potency, µM (doses to about 57.5 µM), without a hit: at the top dose activity change, negative = active; 1.9% of 340,000 active; active = well fitted falling curve with a large enough effect; inconclusive = small, poorly fitted or top-dose-only effect; inactive = no such curve, though single readings can be large or run the other way; note: potency is the fitted concentration of half-maximal effect; the source files actives as falling curves though it sought activators and does not explain the sign; nearly all actives have a fitted effect of over 65% in size
Target sequence (P80244 whole entry, looked up): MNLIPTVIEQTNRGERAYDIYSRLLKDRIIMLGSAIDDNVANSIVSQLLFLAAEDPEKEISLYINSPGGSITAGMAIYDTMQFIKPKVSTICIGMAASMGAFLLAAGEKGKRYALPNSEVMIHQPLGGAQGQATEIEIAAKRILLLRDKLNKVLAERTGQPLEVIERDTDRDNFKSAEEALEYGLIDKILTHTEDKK
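ClpP 10 microg/mL final, pH 8 Tris/KCl buffer with BSA, glycerol, Tween-20; compound pinned in; FRET-FV substrate; RT 20 min; Ex320/Em430; ΔFRET vs ADEP 5.8 microM, DMSO, no enzyme.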
LDHA block = blocks human lactate dehydrogenase A. P00338. purified LDHA, NADH/diaphorase-resazurin fluorescence; active compounds read low. activity change, % (values are at about 110 or 230 µM). 0.15% of 480,000 active; in the data active = activity change below about -30%; inconclusive = mostly about -25% to -30%;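 note: plate controls were DMSO wells for no effect and wells without enzyme for full effect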
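Human LDH5 at 2 nM final in Tris HCl pH 7.4 with 0.06 mM NADH and 0.2 mM pyruvate, reacted 5 minutes at room temperature. Remaining NADH coupled via diaphorase/resazurin; resorufin fluorescence read at 0 and 20 minutes, normalized to enzyme-free and DMSO wells.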
ClpP validation = inhibits B. subtilis ClpP protease, hit validation | shares compounds with ClpP mod | purified B. subtilis ClpP, FRET-FV substrate cleavage, 20 min | Potency, µM (top dose mostly 57.5 µM), without a hit: top-dose activity change, negative = inhibition, hits mostly inhibitors | 40% of 470 active; note: potency is the fitted concentration of half-maximal effect; % is set by controls: 0 for no effect and ±100 for the full control effect; nearly all actives have a fitted effect of over 70% in size
Numbers without * were called inactive; ? = inconclusive; / = not tested or not shown; [ ] = dose if it differs, or a comment. Unless noted, calls come from the whole dose curve; as a rule, active = well fitted curve in the direction sought with a large enough effect; inconclusive = small, poorly fitted or top-dose-only effect, or another doubt; inactive = no such curve, though single readings can be large; an effect the other way counts as inactive or inconclusive.

SMILES | ASM inhibitor | Mito fusion yeast | mIDH1 inhibitor | RGS4 inhibitor | ClpP mod | LDHA block | ClpP validation
COC(=O)c1ccc2c(=O)n(CCCCCC(=O)NCc3ccccc3)c(=O)[nH]c2c1 | 185% | 4% | 9% | -33% | ? | 2 | /
CC(C)CCSc1ccccc1C(=O)O | / | / | / | / | / | 12 | /
Cc1ccc(C(=O)CC2(C#N)C(N)=C(C=O)CC2(C#N)C#N)cc1 (stereo not drawn) | / | / | / | / | / | 3 | /
O=S(=O)(Nc1cccc(-c2cn3cccnc3n2)c1)c1ccc(Cl)cc1 | -4% | 0% | 2% | -9% | 7.1µM* | 0 | 24µM*
O=C(Cc1n[nH]c(=O)c2ccccc12)Nc1ccccc1F | / | / | / | / | / | 2 | /
CC(NC(=O)Cc1cccs1)C1CCCO1 (stereo not drawn) | / | / | / | / | / | 12 | /
CCN(c1ccccc1)S(=O)(=O)c1ccc(OC)c(NC(=O)c2cc(F)c(F)c(F)c2F)c1 | -3% | / | -4% | -2% | 41% | -6 | ?
CC(C)c1nc2oc3c(NCC4CCCO4)ncnc3c2c2c1COC(C)(C)C2 (stereo not drawn) | 4% | 4% | 0% | 8% | 7.1µM* | 12 | 22µM*
O=C(Nc1ccccc1N1CCOCC1)c1cncc(Br)c1 | / | / | / | / | / | 2 | /
Cc1cc(=O)oc2cc(OCC(=O)OCC(=O)Nc3ccccc3C(C)C)ccc12 | 95% | 3% | -5% | 9% | 79% | 11 | ?
Cc1ccc2[nH]c(=O)c(CN(Cc3ccc4c(c3)OCO4)Cc3nnnn3C3CCCC3)cc2c1 | -12% | ? | 2% | -26% | 81% | 16 | -19%
Cc1c(C(=O)Nc2ccc(F)c(F)c2)oc2ccc(S(=O)(=O)N(C)C3CCCCC3)cc12 | / | / | -5% | -13% | ? | -2 | /
O=C(CCOc1ccccc1)Nc1ccc(Br)cc1 | -2% | 2% | 2% | -14% | 7.9µM* | 0 | 0%
O=C1C2C3C=CC(C3)C2C(=O)N1c1ccncc1 (stereo not drawn) | 3% | -2% | 2% | -19% | ? | -1 | /
CN(C)C(=O)COc1ncnc2c(Cl)cc(Cl)cc12 | / | / | / | / | / | 0 | /
COc1ccc(NC(=O)C(c2cc3ccccc3o2)n2c(=O)c(-c3cc4ccccc4[nH]3)nc3ccccc32)cc1 (stereo not drawn) | / | / | / | / | 33% | -7 | -2%
Fc1cc2nc(-c3ccncc3)[nH]c2cc1F | -1% | 1% | -2% | -4% | 3.2µM* | -16 | 17µM*
O=c1n(Cc2ccc(Cl)cc2)c2sc3c(c2c2ncnn12)CCCC3 | ? | ? | 1% | ? | 2.8µM* | 2 | -3%
O=S(=O)(Cc1ccc(Cl)cc1)c1ccccc1-c1nnc(-c2ccc(Cl)cc2)o1 | -5% | -6% | 0% | 2% | 64% | -1 | 27µM*
O=c1oc2ccccc2cc1-c1nnc(-c2cccc(Br)c2)o1 | 10% | -7% | 2% | 9% | 0.71µM* | -6 | ?
COc1nc(Nc2ccc(-c3nc4ccccc4o3)cc2)nc(N2CCOCC2)n1 | 6% | / | 3% | 6% | 8.9µM* | 0 | 19µM*
CCNc1nc(NCC)n2c(SCC(=O)Nc3ccc(OC)c(OC)c3)nnc2n1 | 0% | -4% | 2% | -8% | 46% | -3 | 0%
Cc1cccn2cc(-c3ccc(S(=O)(=O)N4CCOCC4)cc3)nc12 | 5% | 0% | 6% | -1% | 3.2µM* | -8 | 3.9µM*
Cc1ccc(CNC(=O)CC(C)Cc2nnc3c(=O)n(-c4cccc(F)c4)ccn23)cc1 (stereo not drawn) | / | / | / | / | / | 3 | /
Fc1ccc2nc(Nc3nc4c(F)cccc4s3)sc2c1 | 61% | 14% | 9% | -7% | 8.9µM* | -5 | 4.9µM*
SMILES | ASM inhibitor | Mito fusion yeast | mIDH1 inhibitor | RGS4 inhibitor | ClpP mod | LDHA block | ClpP validation
Cc1ccc(S(=O)(=O)N2CCN(C(=O)CN3CCCSc4ccccc43)CC2)cc1 | 3% | 8% | 0% | 6% | 40% | -6 | -3%
COc1ccc2c(C)c(CCC(=O)N3CCCCC3)c(=O)oc2c1C | / | / | / | / | / | 0 | /
Cc1c(C(=O)N2CCOCC2)sc2ncn(CC(=O)N3CCC(C)CC3)c(=O)c12 | 2% | -3% | 2% | -20% | 3.2µM* | -6 | -1%
O=C(Nc1ccccc1OC(F)F)c1oc2ccccc2c1COc1ccccc1 | 1% | -2% | 5% | -45% | 289% | -3 | 19µM*
Cc1nc2ccccn2c1C(=O)Nc1ccc2c(c1)OCCO2 | 2% | 3% | 6% | 1%[11.4 µM] | ? | 0 | -2%
COc1ccc(NC(=O)C2=C(C)Nc3nc(SCc4ccc(C)cc4C)nn3C2c2cccc(OC)c2OC)cc1 (stereo not drawn) | / | / | -4% | -20% | 81% | -11 | -19%
Cc1ccc(S(=O)(=O)N(C)C)cc1NC(=O)COC(=O)COc1ccc2c(C)cc(=O)oc2c1 | 138% | / | 1% | -4% | 88% | 1 | -24%
CCCOc1ccc(Cn2c(=O)oc3ccc(C)cc32)cc1OC | -2% | 0% | 1% | 1%[11.4 µM] | 240% | -4 | -1%
COc1cc(NS(=O)(=O)c2ccc(C)cc2)cc2sc(NC(=O)c3ccccc3)nc12 | / | / | / | / | / | 23 | /
COc1ccc(-n2nc3cc(C)c(NC(=S)NC(=O)c4ccccc4C)cc3n2)cc1 | 29% | -2% | -3% | -28% | 217% | 0 | /
COc1ccc2nc3n(c(=O)c2c1)-c1cc2ccccc2cc1C(=O)NC3Cc1ccccc1 (stereo not drawn) | / | / | 5% | / | 5.6µM* | 4 | ?
Cc1cccc(NC(=O)c2ccccc2C(=O)Nc2cccc(C)c2)c1 | -2% | / | 0% | -8% | 168% | 3 | -2%
CCOC(=O)c1[nH]c2ccccc2c1NC(=O)c1cc(OCC)c(OCC)c(OCC)c1 | / | / | -4% | 7% | 45% | 2 | 12%
Cc1cc(=O)oc2cc(OCC(=O)OCC(=O)NCc3ccc4c(c3)OCO4)ccc12 | 93% | 1% | 1% | 11% | 199% | -7 | -26%
CCCOc1ccc(NC(=O)c2nn(CCC)c(=O)c3ccccc23)cc1OCCC | / | / | / | / | / | 17 | /
N#Cc1ccnc(N2CCN(C(=O)Nc3ccccc3)CC2)c1 | / | / | / | / | / | 3 | /
CC(=O)Nc1ccc(C)c(NC(=O)C2(c3ccc(F)cc3)CC2)c1 | / | / | / | / | / | 7 | /
CCOc1cc(/C=N/NS(=O)(=O)c2ccccc2)ccc1OS(=O)(=O)c1ccc(C)cc1 | -6% | 2% | 0% | -4% | ? | -2 | /

Bioassay records deposited in PubChem by National Center for Advancing Translational Sciences (NCATS).
